Results on seven compounds are retold here after PubChem BioAssay (Tox21).

SMILES strings stand for the structures. “And” between values parts separate entries of the source, which are not always exact repeats. Equal entries are not always repeated. Results filed as inconclusive are left out. The source made the active and inactive calls. Unless noted, the call rests on the fitted dose curve; in most records, active means well fitted curve in the direction sought with a large enough effect in the repeat runs; inconclusive means weak or mixed curves; inactive means no such curve, though single readings can be large; an effect the other way counts as inactive or inconclusive.

A short description of test [1]: qHTS assay to identify small molecule antagonists of the sonic hedgehog signaling (Shh) pathway (AID 1259369; calls by dose curve; further: nearly all actives have a fitted effect of over 45% in size; further: potency means the concentration at half of the fitted maximal effect). The essentials:
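Luminescence readout: firefly Luc under Gli1 response element in 3T3Gli1-Luc cells (NIH/3T3 clone). Antagonist mode, stimulation by conditioned medium; compound exposure 24hr at 37 C, 5% CO2.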

For test [2], the target named is Estrogen receptor beta (Homo sapiens) (UniProt Q92731). As to the kind of experiment: qHTS assay to identify small molecule agonists of the estrogen receptor beta (ER-beta) signaling pathway (AID 1259377; active means well fitted activation curve with a large enough effect in the signal ratio in the repeat runs, not every such curve was filed as active; the % refers to the signal ratio; further: potency means the concentration at half of the fitted maximal effect). The essentials: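 In HEK293T cells bearing a UAS-beta-lactamase reporter under ER-beta control, DMSO-delivered compounds were incubated for 16 hr at 37C. Activity was detected as fluorescence 2 hours after LiveBLAzer B/G FRET substrate addition.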
Chain of Estrogen receptor beta (Homo sapiens) (Q92731 whole entry, looked up): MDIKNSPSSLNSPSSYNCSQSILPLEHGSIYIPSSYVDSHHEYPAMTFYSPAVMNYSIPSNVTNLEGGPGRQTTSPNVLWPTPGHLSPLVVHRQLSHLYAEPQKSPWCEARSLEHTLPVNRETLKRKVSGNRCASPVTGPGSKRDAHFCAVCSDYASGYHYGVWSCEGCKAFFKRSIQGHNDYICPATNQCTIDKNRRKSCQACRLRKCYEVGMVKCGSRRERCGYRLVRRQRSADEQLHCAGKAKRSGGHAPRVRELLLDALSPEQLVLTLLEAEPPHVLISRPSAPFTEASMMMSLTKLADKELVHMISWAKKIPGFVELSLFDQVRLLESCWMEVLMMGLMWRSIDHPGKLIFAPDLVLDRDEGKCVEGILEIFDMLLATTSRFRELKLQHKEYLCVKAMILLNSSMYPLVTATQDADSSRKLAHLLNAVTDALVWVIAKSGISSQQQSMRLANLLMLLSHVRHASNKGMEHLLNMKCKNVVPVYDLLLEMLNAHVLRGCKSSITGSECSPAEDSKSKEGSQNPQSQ
In general terms: In qHTS, concentration-response curves come from the screen itself.

Test [3] can be described thus: qHTS assay to identify small molecule agonists of the androgen receptor (AR) signaling pathway in the presence of an antagonist - cell viability counter screen (AID 1259379). Further: nearly all actives have a fitted effect of over 25% in size. Further: potency means the concentration at half of the fitted maximal effect. In a few lines: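 Viability counter screen: CellTiter-Fluor fluorescence, measured in the same wells as the luciferase read-out. MDA-kb2 cells, 3,000/well, with nilutamide at 3.0uM final and compounds at 15 concentrations, 16 hr at 37C, 0% CO2.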

A short description of test [4]: qHTS assay to identify small molecule agonists of the estrogen receptor beta (ER-beta) signaling pathway - cell viability counter screen (AID 1259380). Further: nearly all actives have a fitted effect of over 30% in size. Further: potency means the concentration at half of the fitted maximal effect. The essentials:
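Luminescence read-out (CellTiter-Glo, 30 min, room temp) taken in the same wells as the beta-lactamase reporter assay; ER-beta-UAS-bla HEK293T cells exposed to DMSO-dissolved compounds for 16 hr at 37C in 2% charcoal-stripped FBS medium.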

The nature of test [5]: qHTS assay to identify small molecule antagonists of the estrogen receptor beta (ER-beta) signaling pathway - cell viability counter screen (AID 1259382).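 Further: HEK293T cells carrying ER-beta-UAS-bla reporter stimulated with estradiol; series mostly up to about 92 µM; nearly all actives have a fitted effect of over 55% in size.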 The essentials: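 Luminescent ATP read-out (CellTiter-Glo, 30 min, RT) taken in the same wells as the bla reporter assay. HEK293T ER-beta-UAS-bla cells in 2% charcoal-stripped FBS were exposed to compounds with 1nM E2 for 16 hr at 37C.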

Test [6] deals with Estrogen receptor (Homo sapiens) (UniProt P03372). The test is described as follows: qHTS assay to identify small molecule agonists of the estrogen receptor alpha (ER-alpha) signaling pathway in the presence of an antagonist (AID 1259383; calls by dose curve; further: nearly all actives have a fitted effect of over 15% in size; further: potency means the concentration at half of the fitted maximal effect; on activation: top concentration of the series differs between compounds). The essentials: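 Luciferase luminescence (ONE-Glo, 30min at room temperature) measured in VM7Luc4E2 cells after 22hr compound exposure at 15 concentrations, with 10.0nM ICI-182,780 final present; cells express endogenous ER-alpha and carry four EREs upstream of luciferase.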
Chain of Estrogen receptor (Homo sapiens) (P03372 whole entry, looked up): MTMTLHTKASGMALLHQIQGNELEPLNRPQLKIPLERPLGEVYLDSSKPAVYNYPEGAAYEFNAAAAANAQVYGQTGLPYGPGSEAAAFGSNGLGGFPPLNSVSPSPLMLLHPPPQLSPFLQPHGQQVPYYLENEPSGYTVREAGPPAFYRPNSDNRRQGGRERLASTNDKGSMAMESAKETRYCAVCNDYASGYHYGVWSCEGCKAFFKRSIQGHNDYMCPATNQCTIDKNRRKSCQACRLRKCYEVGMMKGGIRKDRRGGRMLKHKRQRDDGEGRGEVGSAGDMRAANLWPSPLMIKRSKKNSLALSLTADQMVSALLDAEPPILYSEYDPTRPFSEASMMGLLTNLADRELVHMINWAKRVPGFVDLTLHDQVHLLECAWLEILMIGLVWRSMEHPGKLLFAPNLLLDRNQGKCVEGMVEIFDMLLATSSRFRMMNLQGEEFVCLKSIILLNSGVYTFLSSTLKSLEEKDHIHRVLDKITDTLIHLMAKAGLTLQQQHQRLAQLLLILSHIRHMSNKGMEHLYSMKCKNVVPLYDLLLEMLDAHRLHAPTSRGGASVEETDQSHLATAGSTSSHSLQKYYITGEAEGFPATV

Test [7] can be described thus: qHTS assay to identify small molecule agonists or antagonists of the thyroid stimulating hormone receptor (TSHR) signaling pathway - wild type cell line counter screen (AID 1259384; calls by dose curve). The essentials: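 Wild-type HEK293 cells were plated 18 h at 37 C/5% CO2, pin-dosed with compound plus Ro20-1724 medium, held 30 min at room temperature, then given cAMP-d2 and anti-cAMP-cryptate; fluorescence was read after 1 h. Fifteen concentrations, triplicate.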

Test [8] has as its target Thyrotropin receptor (Homo sapiens) (UniProt P16473). The test is described as follows: qHTS assay to identify small molecule antagonists of the thyroid stimulating hormone receptor (TSHR) signaling pathway (AID 1259385; calls by dose curve; further: nearly all actives have a fitted effect of over 20% in size). In a few lines:
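TSHR-HEK293 cells were plated and held 18 h at 37C/5% CO2, then given compound plus Ro20-1724 and stimulated with TSH at 1.5 ng/mL final. After 30 min at room temperature, cAMP was detected with cAMP-d2/anti-cAMP-cryptate (1 h) by fluorescence.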

A short description of test [9]: qHTS assay to identify small molecule agonists of the estrogen receptor alpha (ER-alpha) signaling pathway in the presence of an antagonist - cell viability counter screen (AID 1259386). Further: nearly all actives have a fitted effect of over 30% in size. Further: potency means the concentration at half of the fitted maximal effect. The essentials: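 Read-out: CellTiter-Fluor fluorescence after 1hr reagent incubation, measured in the same wells as the luciferase readout. VM7Luc4E2 cells were exposed to 15 compound concentrations with 10.0nM ICI-182,780 for 22hr at 37C.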

The target in test [10] is Progesterone receptor (Homo sapiens) (UniProt P06401). As to the kind of experiment: qHTS assay to identify small molecule agonists of the progesterone receptor (PR) signaling pathway (AID 1346784; calls by dose curve; further: nearly all actives have a fitted effect of over 30% in size). In a few lines: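 Using charcoal-stripped serum (2%) to limit endogenous steroids, PR-UAS-bla HEK 293T cells received compounds for 16 hr at 37C after 6 hr plating; beta-lactamase FRET fluorescence was recorded following 2 hr substrate loading at room temperature.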
Chain of Progesterone receptor (Homo sapiens) (P06401 whole entry, looked up): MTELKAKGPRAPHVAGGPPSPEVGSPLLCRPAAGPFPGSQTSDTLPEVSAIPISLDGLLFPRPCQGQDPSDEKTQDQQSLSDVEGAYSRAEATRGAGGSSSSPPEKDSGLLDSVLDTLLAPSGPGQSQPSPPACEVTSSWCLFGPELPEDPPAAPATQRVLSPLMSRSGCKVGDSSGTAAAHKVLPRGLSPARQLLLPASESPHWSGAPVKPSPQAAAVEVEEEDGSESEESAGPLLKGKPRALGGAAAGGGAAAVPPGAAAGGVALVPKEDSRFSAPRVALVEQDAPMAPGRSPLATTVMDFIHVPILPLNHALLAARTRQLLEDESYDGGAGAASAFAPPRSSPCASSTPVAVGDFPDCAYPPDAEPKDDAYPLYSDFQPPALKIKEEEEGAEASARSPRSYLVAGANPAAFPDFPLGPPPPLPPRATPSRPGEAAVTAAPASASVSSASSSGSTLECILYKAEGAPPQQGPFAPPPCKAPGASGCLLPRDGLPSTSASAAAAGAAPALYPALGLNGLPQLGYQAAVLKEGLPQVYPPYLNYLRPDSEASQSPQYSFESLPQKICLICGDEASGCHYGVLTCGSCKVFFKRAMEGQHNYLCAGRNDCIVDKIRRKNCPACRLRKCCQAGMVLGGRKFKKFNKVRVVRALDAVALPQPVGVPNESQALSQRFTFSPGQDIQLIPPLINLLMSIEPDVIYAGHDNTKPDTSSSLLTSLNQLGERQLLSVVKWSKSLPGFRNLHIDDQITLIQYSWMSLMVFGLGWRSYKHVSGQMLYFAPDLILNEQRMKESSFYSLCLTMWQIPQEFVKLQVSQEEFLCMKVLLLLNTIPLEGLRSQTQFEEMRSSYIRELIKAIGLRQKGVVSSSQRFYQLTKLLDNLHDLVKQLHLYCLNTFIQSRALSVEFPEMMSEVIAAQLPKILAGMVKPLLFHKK

Test [11] can be described thus: qHTS assay to identify small molecule antagonists of the progesterone receptor (PR) signaling pathway - cell viability counter screen (AID 1346798). Further: series mostly up to about 92 µM; nearly all actives have a fitted effect of over 50% in size. The essentials:
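ATP content as viability readout: CellTiter-Glo luminescence, 30 min room temperature, in PR-UAS-bla HEK293T cells after 16 hr compound/R5020 treatment at 37C and 5% CO2.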

Test [12] is described as follows: qHTS assay to identify small molecule agonists of the progesterone receptor (PR) signaling pathway - cell viability counter screen (AID 1346799; calls by dose curve; further: nearly all actives have a fitted effect of over 45% in size). The essentials:
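Cytotoxicity in PR-bla HEK293T cells: 16 h compound, 37C; CellTiter-Glo added post-FRET read; luminescence after 30 min RT.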

Test [13] in a line: qHTS assay to identify small molecule antagonists of the TGF-beta/Smad signaling pathway - cell viability counter screen (AID 1346824). Further: nearly all actives have a fitted effect of over 50% in size. The essentials:
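SBE-bla HEK 293T cells were plated overnight at 37 C, then given compounds in DMSO plus TGF-beta1 (added as 0.25 ng/mL solution) for 5 hr. After the bla read, CellTiter-Glo was added to the same wells and luminescence read after 30 min at room temperature.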

The nature of test [14]: qHTS assay to identify small molecule agonists of the TGF-beta/Smad signaling pathway - cell viability counter screen (AID 1346829). Further: top concentration of the series differs between compounds; nearly all actives have a fitted effect of over 45% in size. The essentials: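 Same-well cytotoxicity: CellTiter-Glo added after the 2 hr room-temperature beta-lactamase substrate step, luminescence measured 30 min later; cells had 5 hr of compound at 37 C.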
Test [15] in a line: qHTS assay to identify small molecule agonists of the TGF-beta/Smad signaling pathway (AID 1346859; active means well fitted activation curve with a large enough effect in the signal ratio in the repeat runs, not every such curve was filed as active; the % refers to the signal ratio; further: series mostly up to about 77 µM). In a few lines: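 Stable Smad binding element-beta-lactamase HEK 293T cells; 5 hr compound exposure at 37 C under 5% CO2; 2 hr room-temperature substrate step; fluorescence excited at 405 nm, collected at 460 nm and 530 nm.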
The target in test [16] is Thyrotropin-releasing hormone receptor (Homo sapiens) (UniProt P34981). The test is described as follows: qHTS assay to identify small molecule agonists of the thyrotropin-releasing hormone receptor (TRHR) signaling pathway (AID 1346891; calls by dose curve;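 further: HEK293 cells expressing TRHR with calcium dye readout; series mostly up to about 58 µM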). The essentials:
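In 1536-format, 1500 TRHR-Hek293 cells per well grew 18 h, took up calcium dye for 2 h at 37 °C, received compound, and were read kinetically; 15-point titrations, triplicates.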

In test [17] the target is Progesterone receptor (Homo sapiens) (UniProt P06401). As to the kind of experiment: qHTS assay to identify small molecule antagonists of the progesterone receptor (PR) signaling pathway (AID 1346795; active means well fitted inhibition curve with a large enough effect in the signal ratio in the repeat runs, not every such curve was filed as active; the % refers to the signal ratio; further: potency means the concentration at half of the fitted maximal effect). In a few lines: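 Inhibition of R5020-induced (1 nM final) beta-lactamase reporter signal in PR-UAS-bla HEK293T cells was scored by FRET fluorescence after overnight (16 hr) compound treatment.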

Test [18] deals with Thyrotropin-releasing hormone receptor (Homo sapiens) (UniProt P34981). As to the kind of experiment: qHTS assay to identify small molecule antagonists of the thyrotropin-releasing hormone receptor (TRHR) signaling pathway (AID 1346877; active means well fitted inhibition curve with a large enough effect in the repeat runs, not every such curve was filed as active; further: series mostly up to about 51 µM). In a few lines:
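HEK293/TRHR cells, 18 h, 37 °C; Ca2+ dye 2 h; cpd 5 min RT; TRH 1 nM final; fluorescence read 3 min, 1 s intervals; 15 concs, triplicate.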

Chain of Thyrotropin receptor (Homo sapiens) (P16473 whole entry, looked up): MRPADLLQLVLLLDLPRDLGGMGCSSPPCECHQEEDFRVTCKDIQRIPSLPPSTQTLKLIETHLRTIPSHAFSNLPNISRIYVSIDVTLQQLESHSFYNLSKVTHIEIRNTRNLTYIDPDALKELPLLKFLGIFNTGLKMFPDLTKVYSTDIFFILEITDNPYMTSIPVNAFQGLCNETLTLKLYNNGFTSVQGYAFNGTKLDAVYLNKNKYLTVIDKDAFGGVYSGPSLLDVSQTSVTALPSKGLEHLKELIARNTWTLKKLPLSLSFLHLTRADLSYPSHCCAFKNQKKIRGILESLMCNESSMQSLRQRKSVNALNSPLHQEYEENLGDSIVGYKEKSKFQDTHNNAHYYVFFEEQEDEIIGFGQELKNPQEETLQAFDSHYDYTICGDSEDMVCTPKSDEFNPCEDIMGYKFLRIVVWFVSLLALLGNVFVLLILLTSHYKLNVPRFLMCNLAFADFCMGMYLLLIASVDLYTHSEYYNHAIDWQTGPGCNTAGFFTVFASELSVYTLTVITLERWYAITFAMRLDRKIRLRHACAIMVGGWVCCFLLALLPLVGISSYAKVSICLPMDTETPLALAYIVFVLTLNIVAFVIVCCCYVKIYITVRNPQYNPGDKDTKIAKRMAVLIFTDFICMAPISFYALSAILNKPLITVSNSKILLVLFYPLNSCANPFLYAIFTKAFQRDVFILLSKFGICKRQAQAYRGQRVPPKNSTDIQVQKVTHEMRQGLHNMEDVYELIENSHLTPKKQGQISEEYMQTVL
Chain of Thyrotropin-releasing hormone receptor (Homo sapiens) (P34981 whole entry, looked up): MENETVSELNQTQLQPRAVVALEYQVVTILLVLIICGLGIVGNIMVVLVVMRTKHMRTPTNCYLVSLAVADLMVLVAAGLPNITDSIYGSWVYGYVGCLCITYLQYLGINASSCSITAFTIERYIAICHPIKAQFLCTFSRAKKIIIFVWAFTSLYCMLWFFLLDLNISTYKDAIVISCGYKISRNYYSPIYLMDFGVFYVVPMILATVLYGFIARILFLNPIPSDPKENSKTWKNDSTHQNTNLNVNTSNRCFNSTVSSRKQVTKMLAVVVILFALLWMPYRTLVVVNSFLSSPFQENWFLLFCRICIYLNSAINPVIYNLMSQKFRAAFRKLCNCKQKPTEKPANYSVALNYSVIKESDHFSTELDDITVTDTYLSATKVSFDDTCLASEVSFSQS

Take `CCC=CC#N`: the Potency result in test [1], in test [2], in test [3], in [4], in test [5] and in test [6] was “inactive” throughout. For the same compound, the Potency entry in [8], in test [9], in test [10], in [11], in test [12] and in test [13] was “inactive” in each case. Further, the Potency result in test [14], in test [15] and in test [16] was “inactive” each time. In test [7], the compound was classed as inactive.
On to `CC(=O)Nc1cc(S(=O)(=O)O)cc2cc(S(=O)(=O)O)c(N=Nc3ccccc3)c(O)c12`, for which the Potency result in test [1], in [2], in test [4], in [5], in test [6] and in test [17] was “inactive” in each case. In addition, the Potency result in test [11], in [12], in test [13], in test [14], in test [15] and in test [16] was “inactive” in each case. The Potency was 27.3 µM (active) in test [3] and 17.2 µM (active) in test [9]. The call in test [18] was inactive.
With `C[C@]12CC[C@@H]3c4ccc(O)cc4CC[C@H]3[C@@H]1CC[C@@H]2OC(=O)CCC1CCCC1`, the Potency in test [1] is 13.3 µM (active); in [2], 2.2 nM (active) and 2.7 nM (active); in test [4], 61.1 µM (active) and 29.8 µM (active); in test [6], 4.9 nM (active) and 4.2 nM (active); in test [17] it was 0.386 µM (active). Further, the Potency result in test [3], in [5], in test [8], in test [9], in test [10] and in test [13] was “inactive” throughout. The Potency result in test [14], in test [15] and in test [16] was “inactive” in each case.
For the compound `C=CC(C)(CCC=C(C)C)OC(=O)CC(C)C` (stereo unspecified), the Potency entry in test [1], in [2], in test [3], in test [4], in [5] and in test [6] was “inactive” throughout. Further, the Potency result in test [8], in test [9], in [11], in [12], in [13] and in test [15] was “inactive” each time. For the same compound, the Potency result in test [16] was “inactive”. In test [18], the call was inactive.
As for `CC(C)=CCC1C(=O)N(c2ccccc2)N(c2ccccc2)C1=O`, the Potency result in test [1], in test [2], in test [3], in test [4], in test [5] and in test [6] was “inactive” in each case. For the same compound, the Potency entry in test [8], in [9], in test [10], in test [17], in [11] and in [12] was “inactive” throughout. Besides, the Potency result in [13], in [14], in test [15] and in test [16] was “inactive” throughout. The result in [7] and in [18] was inactive.
`CC1(C)S[C@@H]2[C@H](NC(=O)C(c3ccccc3)S(=O)(=O)O)C(=O)N2[C@H]1C(=O)O` (stereo partly specified): the Potency entry in [1], in test [3], in [4], in test [5], in [6] and in [9] was “inactive” each time. The Potency entry in test [10], in [17], in [12], in test [13], in test [14] and in test [15] was “inactive” throughout. Besides, the Potency result in test [16] is “inactive”. Besides, the result in test [7] and in [18] was inactive.
With `CCC(C)COC(C)=O` (stereo unspecified), the Potency result in test [1], in [3], in [4], in test [5], in test [6] and in test [9] was “inactive” in each case. Also, the Potency result in test [10], in [17], in test [11], in test [12], in test [13] and in test [14] was “inactive” each time. In [15], the Potency result was “inactive”. Moreover, the call in [7] was inactive.
